# Reference: PubChem BioAssay AID463173 (ICCB-Longwood Screening Facility, Harvard Medical School, 2010)
# In all, about 52,000 compounds went through this assay and about 4,300 (8.3%) were called active. Only a selection was taken, and actives are over-represented in it overall. Unmarked numbers belong to inactive results. Cut-off read from the data, not from the text of the source: active = survival mostly below about 52% (no sharp cut-off); inactive = mostly above about 56%.
# Tested on: DeltatarO mutant
# Assay: S. aureus survival, RN4220 and DeltatarO strains – OD600, teichoic acid synthesis inhibitors, primary screen (AID 463173)
# Details: S. aureus RN4220 wild type/DeltatarO growth, OD600, 18 h, stronger effect = lower value, screened at 18.75 µg/mL (by protocol)
row,SMILES,survival
1,Cc1cccc(C)c1NC(=O)C(=O)NCC(c1cccnc1)N1CCc2ccccc21 (centres undefined),62%
2,Cc1ccccc1NC(=O)CN(c1ccc(Cl)cc1Cl)S(=O)(=O)c1ccccc1,44%
3,CCOC(=O)c1cc(-c2ccc(OC)cc2)n(CCC(=O)Nc2cccc(C(C)=O)c2)c1C,64%
4,CCOc1ccc(CCNC(=O)CS(=O)(=O)Cc2nc(-c3ccc(OC)cc3)oc2C)cc1,83%
5,Cc1ccc(OCCn2cc(C(=O)C3CCCCC3)c3ccccc32)cc1,3% (active)
6,COc1ccc(C(=O)NCCn2cc(SCc3ccc(C(F)(F)F)cc3)c3ccccc32)cc1OC,72%
7,COc1ccc(Cl)cc1NC(=O)c1c(NCc2sccc2C)sc2c1CCCC2,71%
8,CCOC(=O)c1cccc(Nc2ccc3cc(S(=O)(=O)N4CCCCC4)ccc3n2)c1,-1% (active)
9,Cc1ccc2c(c1)N(C(=O)Nc1cccc3c1CCCC3)CC(C)O2 (centres undefined),56%
10,Cc1ccc(CCNC(=O)CN(c2ccc(C(C)C)cc2)S(=O)(=O)c2c(C)nn(C)c2C)cc1,68%
11,CN1CCN(Cn2c(O)c(N=NC(=O)c3ccc(Br)cc3)c3cc(Br)ccc32)CC1,87%
12,O=C(CC1N=C2c3ccccc3N=C(SCc3ccc(F)cc3)N2C1=O)NCCc1ccccc1 (centres undefined),85%
13,CC(=O)c1ccc(NC(=O)CSc2nnc3ccc(-c4ccc(Cl)cc4)nn23)cc1,83%
14,CCCNC(=O)C1CCN(Cc2cc3ccccc3n2Cc2ccccc2)CC1,87%
15,CCc1ccc2[nH]c(=O)c(CN(CCO)C(=S)NCc3ccco3)cc2c1,88%
16,COC(=O)CSc1nc(-c2ccccc2)cc(C(F)(F)F)n1,88%
17,COc1cccc(-c2nc(SCC(=O)Nc3ccc4c(c3)OCO4)c(-c3ccccc3)[nH]2)c1,31% (active)
18,Cc1ccc(N(CC(=O)NC2CCCC2)C(=O)c2ccc(N3CCCC3)nc2)cc1,89%
19,COc1ccccc1N1CCN(S(=O)(=O)c2c(C)sc3ncn(CC(=O)Nc4ccc(C)cc4Br)c(=O)c23)CC1,73%
20,CC(=O)Nc1nonc1-c1nnc(SCc2ccc(F)cc2)n1C,44%

row,SMILES,survival
1,CCOC(=O)c1ccc(N2C(=O)c3[nH]nc(-c4ccccc4)c3C2c2ccc(C(C)C)cc2)cc1 (centres undefined),105%
2,Cc1ccc(Cl)cc1-n1ncc2c(Nc3ccc4c(c3)OCCO4)ncnc21,82%
3,Cc1cccc(C(=O)Nc2cccc(C(=O)OCc3cc(=O)n4nc(C(C)C)sc4n3)c2)c1,113%
4,Cc1cc(C)cc(NC(=O)Cc2csc(COc3cccc(C)c3)n2)c1,90%
5,CCOc1ccc(-c2cn3c(n2)sc2cc(C(=O)NCCc4ccc(OC)c(OC)c4)ccc23)cc1,49% (active)
6,COC(=O)c1ccccc1NC(=O)CCC(=O)N1CC(C)Sc2ccccc21 (centres undefined),42% (active)
7,Cc1cccn2c(=O)cc(CSc3nnc(NC(=O)COc4ccc(F)cc4)s3)nc12,-2% (active)
8,CC(=O)Nc1nonc1-c1nnc(SCC(=O)Nc2ccc(C)c(Cl)c2)n1-c1ccccc1,49%
9,CCCCCCSc1n[nH]c(=O)[nH]c1=O,78%
10,COc1ccc(CCNC(=O)c2ccc(-n3c(C)cc4c3CCC(C)C4)cc2)cc1OC (centres undefined),52% (active)
11,Cc1ccc(Cl)cc1NC(=O)Cn1c(=O)n(Cc2ccc(C(=O)NCc3ccc4c(c3)OCO4)cc2)c(=O)c2ccccc21,90%
12,Cc1ccc(NC(=O)c2cnn(-c3ccc(C)c(C)c3)c2C2CCN(C(=O)OC(C)(C)C)CC2)c(C)c1,109%
13,CCCCOc1ccc(CN2C(=O)C(=O)c3cc(Br)cc(C)c32)cc1OC,49%
14,COc1ccc(CNC(=O)C2CCN(c3nnc(-n4c(C)ccc4C)s3)CC2)c(OC)c1,87%
15,COc1ccccc1CCNC(=O)C(=O)NCC(c1ccco1)S(=O)(=O)c1ccccc1 (centres undefined),77%
16,O=C(NCCc1ccc(F)cc1)C(=O)NCC(c1ccco1)S(=O)(=O)c1cccs1 (centres undefined),66%
17,Cc1ccc(-n2nc(C)c(C(=O)NCCCN3CCN(c4ccc(F)cc4)CC3)c2-n2cccc2)cc1,92%
18,COc1ccc2nc(N(Cc3cccnc3)C(=O)COc3ccccc3)sc2c1,90%
19,CCOC(=O)C1=C(SCC)c2cc3c(n2C1=O)CCCC3,83%
20,CCCCOc1ccc(Cn2c(=O)sc3ccccc32)cc1OC,-3% (active)

row,SMILES,survival
1,Cc1ccc(C(=O)CC2(O)C(=O)N(Cc3ccccc3F)c3ccccc32)cc1 (centres undefined),60%
2,Cc1ccc(-n2c(-c3ccco3)nc3c(cnn3-c3ccc(C)cc3)c2=O)cc1,81%
3,O=C(Cn1nc(-c2ccc(Cl)cc2)c2ccccc2c1=O)NCCN1CCOCC1,97%
4,COc1cccc(N2CCN(C(=O)c3cc4c(=O)n(Cc5cccnc5)ccc4nc3C)CC2)c1,102%
5,Cc1nc(C)c(-c2ccc(SCC(=O)Nc3ccc(C)c(F)c3)nn2)s1,93%
6,COc1ccc2c(c1)c1c(c(=O)n(Cc3ccccc3)c(=O)n1Cc1ccc(C)cc1)n2C,80%
7,CC1CCN(S(=O)(=O)c2nnc(NC(=O)c3cccc(F)c3)s2)CC1,31% (active)
8,CCOc1ccc(C(=O)Nc2c(C)nc(Nc3ccccc3)nc2Nc2ccccc2)cc1OCC,49% (active)
9,Cc1cc(-c2ccc(C)c(S(=O)(=O)Nc3cccc(C)n3)c2)on1,75%
10,COc1cc(C2NC(=O)NC(C)=C2C(=O)Nc2cc(C)cc(C)c2)ccc1O (centres undefined),38% (active)
11,COc1cccc(CNC(=O)CSc2nc3ccccc3nc2Cc2ccccc2)c1,69%
12,CCOC(=O)c1cnc2cc(C(F)(F)F)ccc2c1N1CCN(c2cccc(Cl)c2)CC1,84%
13,COC(=O)c1sccc1S(=O)(=O)N(CC(=O)NCc1ccc(C)cc1)c1ccc(C)c(C)c1,68%
14,O=C(CSc1nc(-c2ccccc2)nc2c1CCCC2)c1ccc(Cl)cc1,76%
15,COc1ccc(CNC(=O)CCC2N=C3c4ccccc4N=C(SCc4cccc(F)c4)N3C2=O)cc1 (centres undefined),117%
16,COCCCNC(=O)Cn1c(=O)nc(-c2ccccc2)c2ccccc21,78%
17,CCCCN(CC)c1nc(-c2ccccc2F)nc2ccccc12,94%
18,Cc1ccc2oc(=O)c3cc(C(=O)Nc4ccc(C)c(F)c4)sc3c2c1,77%
19,CCOC(=O)c1ccccc1NC(=O)Cc1c(C(=O)O)c(C)cn1C,17% (active)
